This is a sample that favours compounds with a hit; in the whole collection about 8% have one here.
MARV entry inh – qHTS for Inhibitors of binding or entry into cells for Marburg Virus; Marburg virus pseudotype entry/binding inhibition, cell-based; Potency, µM (highest dose often 49.2 µM), for the others: at the highest dose activity change, negative = inhibition, actives largely listed as inhibitors; 18,000 tested, 6.5% active; AID 720532, 2013
LASV entry inh – qHTS for Inhibitors of binding or entry into cells for Lassa Virus; Lassa virus pseudotyped entry inhibition, cell-based qHTS; Potency, µM (series often up to 49.2 µM), for the others: top-dose activity change, negative = inhibition, usual class: inhibitors; 18,000 tested, 4.1% active
An asterisk follows results filed as active; ? = inconclusive; / = no result given; ! = repeats disagree; [ ] = another dose, or the depositor's remark. Calls come from the whole dose curve; tested in HEK293 cells. % is set by controls: 0 for no effect and ±100 for the full control effect; potency is the fitted concentration of half-maximal effect.

SMILES | MARV entry inh | LASV entry inh
CC1=CC[C@@H](COc2ccccc2)O[C@@]2(C1)C(=O)N(Cc1ccc(Br)cc1)c1ccccc12 | 25.0%[8.59 µM] | -24.6%[8.59 µM]
Cc1ccc(-c2cc3c(NC(=O)C4CC4)ncnc3o2)cc1 | 44.0% | 26.5%
COC(=O)C[C@](O)(CCCC(C)(C)O)C(=O)O[C@@H]1C(OC)=CC23CCCN2CCc2cc4c(cc2[C@H]13)OCO4 (some centres undefined) | ? | 22.4µM*
CC[C@]1(O)CC(O[C@@H]2CC(N(C)C)C(O)C(C)O2)c2c(cc3c(c2O)C(=O)c2c(O)ccc(O)c2C3=O)C1C(=O)OC (some centres undefined) | ? | -2.7%
CN(C)CCCOc1nn(Cc2ccccc2)c2ccccc12 | ? | -21.8%[17.8 µM]
CCOC(=O)CN1C(=O)NC(c2cccc(F)c2)C(C(C)=O)=C1C (centres undefined) | 12.7%[8.59 µM] | 4.5%[8.59 µM]
Cc1ccc(C(C)C)c(O)c1 | 4.1% | -6.7%
C#CCCCON=C1C[C@@H](O)[C@H](O)[C@H]2[C@@H]3C(=O)N(c4ccc(F)cc4F)C(=O)[C@@H]3CC[C@H]12 | -6.1%[8.59 µM] | 2.3%[8.59 µM]
Cc1ccc(C(=O)NC2CC2)cc1-c1ccc2[nH]ncc2c1 | -9.1% | /
C=CC(C)(C)c1c2c(c(O)c3c(=O)c4ccc(O)c(O)c4oc13)C=CC(C)(C)O2 | 20µM* | ?
Cc1cnc(SCc2ccccn2)nc1C1CCCN(C(=O)c2scc3c2CCCC3)C1 (centres undefined) | 10µM* | ?
CCn1c(-c2nonc2N)nc2c(C#CCN)ncc(OCCCN)c21 | ? | 15.3%
CN1CCC(CN2c3ccccc3Sc3ccccc32)C1 (centres undefined) | 10µM* | 15.8µM*
C/C=C1\NC(=O)[C@H]2CSSCC/C=C/[C@H](CC(=O)N[C@H](C(C)C)C(=O)N2)OC(=O)C(C(C)C)NC1=O (some centres undefined) | 1.12µM* | 3.16µM*
Cc1ccccc1CN1CCSCCS1(=O)=O | ? | -6.9%
O[C@@H]1CN(Cc2cccs2)[C@@H](c2ccccc2)C[C@@H]1n1cc(-c2ccc(F)cc2)nn1 | ? | -23.2%
C[C@@]12CC[C@@H]3c4ccc(O)cc4C[C@H](CCCCCCCCCS(=O)CCCC(F)(F)C(F)(F)F)[C@H]3[C@@H]1CC[C@@H]2O (some centres undefined) | 10.6% | ?
CCCCCCOc1ccc(C(=N)N(CCCC)CCCC)c2ccccc12 | 12.6µM* | 12.6µM*
COC(=O)[C@]1(CC=Cc2ccccc2)C=C[C@@H](C)[C@H](c2ccccc2Br)N1C(=O)C(F)(F)F | 12.9%[8.59 µM] | 14.5%[8.59 µM]
CCCC[C@]12Cc3cc(C#N)ccc3[C@H](O1)c1c(cc(C)n(Cc3ccccc3)c1=O)O2 | -22.7%[8.59 µM] | -7.6%[8.59 µM]
CCN1C(=O)NC(c2cccc(F)c2)C(C(=O)OC)=C1C (centres undefined) | 19.3%[8.59 µM] | 7.5%[8.59 µM]
O=C1[C@@H]2[C@H]3[C@H](O)[C@H](O)CC(=NOC[C@@H](O)COCc4ccco4)[C@@H]3CC[C@H]2C(=O)N1C1CCCCC1 | -22.0%[8.59 µM] | 0.6%[8.59 µM]
COc1cccc([C@H]2Oc3ccc(OC)cc3C(=NOCC[C@@H]3C=C[C@H](OC(C)=O)[C@@H](COC(C)=O)O3)[C@H]2O)c1 | -24.0%[8.59 µM] | /
C=CCO[C@@H]1C=C[C@@H](c2ccccc2)O[C@@H]1COC | 18.3%[8.59 µM] | 3.6%[8.59 µM]
NC(=O)[C@@H]1C[C@]2(NC(=O)NC2=O)c2cc(F)ccc2O1 | 2.0% | -14.2%
SMILES | MARV entry inh | LASV entry inh
C(=C\c1nc(-c2ccccc2)oc1Nc1ccc2ccccc2c1)/c1ccccc1 | 29.1% | 6.5%
CCn1c(-c2nonc2N)nc2c(C#CC(C)(C)O)ncc(OC3CCNCC3)c21 | 3.97µM* | /
c1ccc2sc(C3(NCC4CC4)CCCCC3)cc2c1 | 14.1µM* | ?
CCOC(=O)C=C1CN(Cc2ccc(OC)cc2)S(=O)(=O)c2ccccc21 | ? | -8.4%
C=CC[C@@H]1C=C[C@@H](ON=C2[C@H]3CCn4c(=O)n(-c5ccccc5)c(=O)n4[C@@H]3[C@H](O)[C@@H]3O[C@H]23)[C@@H](CO)O1 | -21.9%[8.59 µM] | -5.2%[8.59 µM]
COc1ccc(-c2nc(-c3ccccc3)oc2NC2CCCCC2)cc1 | 31.5%[8.59 µM] | 11.8%[8.59 µM]
CC(C)NC[C@@H](O)COc1cccc2ccccc12 | ? | -12.9%
COc1cc(O)cc(/C=C/c2ccccc2)c1 | -11.8% | -29.1%
CC(=O)OC[C@H]1O[C@H](C#Cc2ccccc2)C=C[C@H]1O | -3.2%[8.59 µM] | 5.1%[8.59 µM]
COc1ccc(CN2CCOc3ccc(CN4CCN(CCO)CC4)cc3C2)c2ccccc12 | 11.2µM* | ?
Clc1ccc2c(c1)CCc1cccnc1C2=C1CCNCC1 | 10µM* | 25.1µM*
CC1OC(=O)C(C(C)C)NC(=O)C(C(C)C)OC(=O)C(C(C)C)NC(=O)C(C)OC(=O)C(C(C)C)NC(=O)C(C(C)C)OC(=O)C(C(C)C)NC(=O)C(C)OC(=O)C(C(C)C)NC(=O)C(C(C)C)OC(=O)C(C(C)C)NC1=O (centres undefined) | 89.1µM* | 0.126µM*
CCN(CC)CCOc1ccccc1OC | -4.7% | -3.8%
Cc1cc(C(=O)Nc2cccc(-c3nc(CNC(=O)c4ccccc4C(F)(F)F)c(C)o3)c2)c(C)o1 | -28.0% | ?

Screening results: PubChem BioAssay, National Center for Advancing Translational Sciences (NCATS)
